# Assay results reported in PubChem BioAssay (NCI).
# This is part of a sample that, as a whole, favours compounds with a hit. Of some 79,000 tested, about 15% had one in any assay. Calls of active or inactive are those of the source. Rule as the data show it: active = growth inhibition above about 70%; inactive = the rest. Where a SMILES comes first, the peptide text is derived from it. The star is where a group is joined. Cbz = O=C(OCc1ccccc1)*
# Experiment: NCI Yeast Anticancer Drug Screen. Data for the mlh1 rad18 strain (AID 175)
# Conditions: S. cerevisiae mlh1 rad18 strain growth inhibition; at 50.0 µM; active compounds read high
# Procedure, shortened: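 Read-out is yeast growth inhibition, calculated against vehicle-only controls. The compound was applied to a strain engineered with DNA damage repair alterations.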
row,SMILES,growth inhibition
1,C/C(=N\NC(=S)N1CCCC1)c1ccc[nH]1,-2.3% (inactive)
2,CC(CC(C)(C)C)C(=O)NC(N)=O (stereo not given),7.6% (inactive)
3,CN(C)CCC(C(N)=O)c1ccccc1 (stereo not given),18.1% (inactive)
4,CC1(O)C2C3C(I)C4C5C3C1C5C42 (stereo not given),17.4% (inactive)
5,CCOC(=O)c1cnc2nc[nH]n2c1=O,-36.5% (inactive)
6,NC(=O)C(Cc1ccc(O)cc1)NC(=O)c1ccccc1 (stereo not given),-14.2% (inactive)
7,N/C(CC/C(N)=N\O)=N\O,-1.7% (inactive)
8,CS(=O)(=O)N1COC(=O)[C@@H]1c1ccccc1,3.05% (inactive)
9,CCCCCCC(O)C/C=C/CCCCCC/C(C(=O)OC)=C(/O)C(=O)OCC (stereo not given),1.1% (inactive)
10,[N-]=[N+]=Nc1ccc(NCCCCCC(=O)ON2C(=O)CCC2=O)c([N+](=O)[O-])c1,67% (inactive)
11,Cc1nc(N(C)C)oc(=O)c1Cc1ccccc1,6.2% (inactive)
12,CCOC(=O)CCC(NC(=O)OCc1ccccc1)C(=O)NC(CCC(=O)OCC)C(=O)OCC (stereo not given) (Cbz-Glu(OEt)-Glu(OEt)-OEt; configuration not given here),-25.8% (inactive)
13,CCCCCC(Cl)(CC)CCCCC,-8.85% (inactive)
14,CN1CC(=O)N(CO)/C1=N\CO,2.05% (inactive)
15,CCOC(=O)C(=CNc1ccc(N(CC)CC)cc1)C(=O)OCC,0.35% (inactive)
16,CCCCCCCCCCCCN1CCCN(CCCCCCCCCCCC)CC1,99.2% (active)
17,ClC/C(=N\N1CCCCCC1)c1ccccc1,2.2% (inactive)
18,COc1cccc2c(SCC(=O)Nc3ccccc3-c3ccccc3NC(=O)CSc3c4ccccc4nc4c(OC)cccc34)c3ccccc3nc12,-28.8% (inactive)
19,COC(=O)C1C2OC(C(Br)C2Br)C1C(=O)O (stereo not given),3.8% (inactive)
20,CC(C)(S)CNCCSC(=O)c1ccccc1,30.1% (inactive)

row,SMILES,growth inhibition
1,CCN=C(NCC)N(CC)CC,-11.8% (inactive)
2,Nn1cnc2nccnc2c1=O,-5.6% (inactive)
3,CCOC(=O)NC(=S)C1=C(N2CCOCC2)CCC1,6.45% (inactive)
4,COC(=O)/C=C/C(=O)N1CC(C)N(C(=O)/C=C/C(=O)OC)CC1C (stereo not given),-14.4% (inactive)
5,CCn1ncc2c1nc(-c1ccccc1)c[n+]2[O-],-52% (inactive)
6,NNc1cc(=O)[nH]c(N)n1,-29.9% (inactive)
7,CC(C)(C)SCC(=O)O,1.55% (inactive)
8,CCOC(=O)NC(=O)c1cn(CCN2CCN(C(=O)NCCCCCCNC(=O)N3CCN(CCn4cc(C(=O)NC(=O)OCC)c(=O)n(CCN(CC)CC)c4=O)CC3)CC2)c(=O)n(CCC(CC)CC)c1=O,-31.5% (inactive)
9,ClC(Cl)(Cl)c1ccc(C2OCCO2)cc1,-0.3% (inactive)
10,CN(/N=C/c1ccccn1)C1=NCCCN1,-27% (inactive)
11,CCOC(=O)c1ccc(NC(=O)Oc2ccc(SC)cc2)cc1,6.9% (inactive)
12,COc1ccc(N=Cc2cc(Cl)cc(Cl)c2OC(=O)c2ccccc2)cc1,-19.2% (inactive)
13,CC1(C)CCC23CCC4(C)C(CCC5C6(C)CCC(=O)C(C)(C)C6CCC54C)C2C1OC3 (stereo not given),-5.1% (inactive)
14,CC(NC(=O)C(=O)c1ccccc1)c1ccccc1 (stereo not given),-12.2% (inactive)
15,O=C(O)c1cc(-c2ccccc2)ccc1O,46.6% (inactive)
16,Cc1c(C(=O)O)n2cnnc2c2ccccc12,1.5% (inactive)
17,Fc1c(F)c(-c2c(F)c(F)c(Br)c(F)c2F)c(F)c(F)c1Br,-0.65% (inactive)
18,CC1(C)Cc2c(oc3ncnc(N)c23)CS1,9.2% (inactive)
19,CCNc1ccc(S(=O)(=O)O)cc1C(=O)O,-4.6% (inactive)
20,COc1ccc(OC)c(NC(=O)C(=O)NNC(=O)c2sc(NNC(C)=O)nc2C)c1,30.8% (inactive)
